Results taken from PubChem BioAssay (NCATS).
Results filed as inconclusive are left out. A number with no mark means an inactive call. Calls of active or inactive are those of the source. The call rests on the fitted dose curve; in most records, active means well fitted cell-killing curve with a large enough effect; inconclusive means small, poorly fitted or top-dose-only effect; inactive means flat fitted curve, though single readings scatter.

Assay: Cell Viability - LYMP2-018 (AID 985);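 further: compound exposure lasted 24 hr at 37 °C; nearly all actives have a fitted effect of over 50% in size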
Conditions: LYMP2-018 lymphoblastoid cells, viability (qHTS); series mostly up to 92.2 µM; activity change, negative = cytotoxicity: at the top concentration
Text: NIH Chemical Genomics Center [NCGC]
NIH Molecular Libraries Screening Centers Network [MLSCN]
National Institutes of Environmental Health Sciences [NIEHS]
National Toxicology Program [NTP]
We have developed a 1536-well cell-based assay for quantitative high throughput screening (qHTS) against a number of cell lines to determine in vitro cytotoxicity of small molecules. This particular assay uses a human lymphoblastoid cell line (LYMP2-018) purchased from Coriell Institute for Medical Research.
NCGC Assay Protocol Summary:
The CellTiter-Glo luminescent cell viability assay (Promega) is a homogeneous method to measure the number of viable cells in culture. The end point readout of this assay is based on quantitation of intracellular ATP, an indicator of metabolic activity, using the luciferase reaction. Luciferase catalyzes the oxidation of beetle Luciferin to oxyluciferin and light in the presence of ATP. The luminescent signal is proportional to amount of ATP present.
Using the CellTiter-Glo luminescent cell viability assay, the amount of cellular ATP was measured in the lymphoblastoid cell line with complete culture medium following compound treatment for 24 hours. The assay was performed in opaque white Kalypsys 1536-well plates. In the screen, tetraoctylammonium bromide was used as positive control. Library compounds were measured for their ability to cause acute toxicity in the cell line, as reflected by a decrease in intracellular ATP levels, in a concentration-dependent manner. […] AC50 values were determined from concentration-response data modeled with the standard Hill equation.
qHTS protocol for CellTiter Glo lymphoblastoid cellular assay
[Step] [Parameter] [Value] [Description]
1. Reagent; 5 uL; 2500 lymphoblastoid cells/well
2. Time; 5 hr; 37 C incubation
4. Controls; 23 nL; Tetraoctylammonium bromide 6.4pM to 92 uM
5. Time; 24 hr; 37 C incubation
6. Reagent; 5 uL; CellTiter Glo reagent
7. Time; 30 min; Room Temperature
8. Detection; Luminescence; Viewlux plate reader
Keywords: cell viability, cytotoxicity, lymphoblastoid cell line, luminescence, NTPHTS, NTPHTS_NCGC, NIEHS, DSSTox, MLSMR, MLSCN, NIH Roadmap, qHTS, NCGC
Potency means the concentration at half of the fitted maximal effect.

Row | Structure (SMILES) | Potency | activity change, negative = cytotoxicity
1 | O=C(O)c1ccc(O)cc1O | inactive | 
2 | Cc1cccc([N+](=O)[O-])c1C |  | -17%
3 | CN(C)CCCCCCN(C)C |  | -1.92%
4 | O=C(O)c1ccccc1C(c1ccc(O)cc1)c1ccc(O)cc1 |  | 11%
5 | CCCCCCCCO |  | -22.2%
6 | CCC(O)OC(O)CC (stereo not given) | inactive | 
7 | COC(=O)c1ccc(C=O)cc1 |  | -1.33%
8 | CC(C)=CCCC(C)CCO (stereo not given) |  | -9.23%
9 | Cc1ccc(N)c([N+](=O)[O-])c1 |  | -1.1%
10 | C=CCc1ccc(OC)c(OC)c1 |  | -14.1%
11 | Clc1cc(Cl)c(Cl)c(Cl)c1Cl |  | -9.16%
12 | COc1ccc2nc(N)sc2c1 |  | -5.48%
13 | CCCCCCCCCCCCCC(=O)O |  | -9.65%
14 | CC(=O)OC/C=C(\C)CCC=C(C)C |  | -1.82%
15 | Clc1cc(Cl)c(Cl)cc1Cl |  | -0.409%
16 | O=S(=O)(O)c1ccccc1 |  | -19.7%
17 | O=C(/C=C/c1ccc(O)c(O)c1)O[C@@H](C(=O)O)[C@@H](OC(=O)/C=C/c1ccc(O)c(O)c1)C(=O)O |  | -4.02%
18 | CC1=CC(C)(C)Nc2ccccc21 | inactive | 
19 | CCO |  | -2.65%
20 | CC1=C2[C@H](/C=C(\C)C(=O)O)CC[C@@H](C)[C@H]2CC1 |  | -8.93%

Row | Structure (SMILES) | Potency | activity change, negative = cytotoxicity
21 | CCO[Si](CCCN)(OCC)OCC |  | -1.96%
22 | O=C(O)c1ccccc1 |  | 3.82%
23 | CC12CCC(CC1=O)C2(C)C (stereo not given) |  | -5.19%
24 | O=C1c2ccccc2C(=O)C1c1ccc2ccccc2n1 |  | -15.5%
25 | ClCCCl |  | -12.1%
26 | O=NO | inactive | 
27 | OCCNCCO |  | -12.7%
28 | CCCCOCCO | inactive | 
29 | NC1=NC(S)C2N=CN=C2N1 (stereo not given) | 7.94 µM (active) | 
30 | Nc1ccc(S(=O)(=O)O)cc1 |  | -5.45%
31 | COCC(=O)O |  | -10.2%
32 | c1ccccc1 | inactive | 
33 | C[C@H](CCC(=O)O)[C@H]1CC[C@H]2[C@@H]3CC[C@@H]4C[C@H](O)CC[C@]4(C)[C@H]3CC[C@]12C |  | -12.6%
34 | Nc1ccc(Cl)cc1Cl |  | -10.9%
35 | O=C(O)CC(C(=O)O)C(CC(=O)O)C(=O)O (stereo not given) |  | -0.596%
36 | c1ccc2c(c1)c1cccc3ccc4cccc2c4c31 |  | -1.19%
37 | Cc1ccccc1C | inactive | 
38 | C=CC(=O)OCCOCCOCCOCCOC(=O)C=C | 15.8 µM (active) | 
39 | Cc1ccc([N+](=O)[O-])cc1N |  | -13.4%
40 | CC1(C)CC(N=C=O)CC(C)(CN=C=O)C1 (stereo not given) |  | 7.68%
